A selection: hits, their analogues and other compounds. The true share with any hit is near 12%.
PLK1 PBD inh: PLK1 (human) polo-box domain binding inhibition. Potency, µM, for inactives: max response, negative = inhibition, hits mostly inhibitors. P53350. 360,000 compounds, 2.8% hits. Plk1 PBD binding of FITC phosphopeptide, fluorescence polarization; also: series mostly up to about 57 µM; % is scaled to controls: 0 for no effect and ±100 for the full control effect; nearly all actives have a fitted effect of over 65% in size
JMJD2A Tudor: blocks the human JMJD2A Tudor domain; O75164; AlphaScreen JMJD2A-Tudor / H3K4me3 peptide binding; Potency, µM (highest dose often 114 µM), for the others: at the highest dose activity change, negative = inhibition, usual class: inhibitors; 390,000 compounds, 4.4% hits; AID 504339; also: % is scaled to controls: 0 for no effect and ±100 for the full control effect; nearly all actives have a fitted effect of over 50% in size
G9a inh: inhibitors of human histone lysine methyltransferase G9a; Q96KQ7; G9a H3K9 monomethylation, AlphaScreen, 2 h; Potency, µM (series often up to 102 µM), for inactives: top-dose activity, negative = inhibition, usual class: inhibitors; 350,000 compounds, 8.8% hits; AID 504332; also: % is scaled to controls: 0 for no effect and ±100 for the full control effect; nearly all actives have a fitted effect of over 75% in size
Target sequence (Q96KQ7 913-1193 limits assumed): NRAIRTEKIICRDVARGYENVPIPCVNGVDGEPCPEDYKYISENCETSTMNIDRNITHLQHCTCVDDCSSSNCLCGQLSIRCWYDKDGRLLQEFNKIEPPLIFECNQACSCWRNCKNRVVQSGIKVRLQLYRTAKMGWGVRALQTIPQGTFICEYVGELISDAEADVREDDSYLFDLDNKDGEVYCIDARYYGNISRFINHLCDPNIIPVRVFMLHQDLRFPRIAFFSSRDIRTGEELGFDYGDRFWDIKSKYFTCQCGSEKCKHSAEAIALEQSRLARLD
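Quantitative HTS format: methyltransferase activity on a biotin-tagged H3K9 peptide is measured by AlphaScreen, using a rabbit anti-monomethyl-H3K9 antibody with streptavidin donor and anti-IgG acceptor beads. Final levels are 20 nM enzyme, 500 nM peptide, 20 uM SAM; 2 h RT.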
Sfp inh: Sfp phosphopantetheinyl transferase inhibition; Biochemical Sfp PPTase activity, qHTS; 310,000 compounds, 3.5% hits; Potency, µM, for the others: largest response in the series, negative = inhibition, usual class: inhibitors; AID 1490;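 also: the enzyme is Sfp with the accession as filed and its product quenches rhodamine fluorescence; 0% = enzyme reaction without inhibitor and -100% = no enzyme wells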
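Fluorescence-quenching assay: 15 nM Sfp-PPTase preincubated 15 min at room temperature with compound, then 5 uM rhodamine-CoA and 12.5 uM BHQ-2-labelled YbbR peptide added. Fluorescence (ex 525/em 598 nm) read at start and after 30 min; difference gives rate.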
BAZ2B block: inhibitors of human BAZ2B bromodomain. Q9UIF8. AlphaScreen BAZ2B-H3K14Ac peptide displacement. Potency, µM (doses to about 114 µM), without a hit: top-dose activity change, negative = inhibition, actives largely listed as inhibitors. 360,000 compounds, 4.4% hits. AID 504333; also: % is scaled to controls: 0 for no effect and ±100 for the full control effect; nearly all actives have a fitted effect of over 60% in size
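Complex of BAZ2B and biotin-H3K14Ac (50 nM apiece) forms over 30 min at RT, then faces library compounds up to 110 uM for another 30 min; AlphaScreen beads added, 20 min dark incubation, luminescence read.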
HP1b chromo inh: HP1-beta chromodomain-methylated histone interaction inhibition; P83916; AlphaScreen HP1-beta / biotin-H3K9me3 peptide binding; Potency, µM (top dose mostly 114 µM), for the others: top-dose activity change, negative = inhibition, usual class: inhibitors; 390,000 compounds, 0.56% hits; AID 540317; also: nearly all actives have a fitted effect of over 70% in size
Target sequence (P83916 whole entry, looked up): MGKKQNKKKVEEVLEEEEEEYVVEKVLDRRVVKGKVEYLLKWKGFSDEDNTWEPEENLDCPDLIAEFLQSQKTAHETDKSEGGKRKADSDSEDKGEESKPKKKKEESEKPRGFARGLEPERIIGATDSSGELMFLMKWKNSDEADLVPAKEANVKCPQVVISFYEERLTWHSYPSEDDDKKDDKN
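AlphaScreen: HP1-beta (50 nM) preformed 30 min with biotin-H3(1-18)K9me3 peptide (50 nM) in PBS pH 7.4, 0.01% Tween-20. Compound added for 30 min at RT, then streptavidin donor/nickel chelate acceptor beads (10 ug/mL) for 30 min.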
Active calls of the source: *; ? = inconclusive; / = not tested or not shown; [ ] = another dose, or the depositor's remark. Calls follow the shape of the dose curve; as a rule, active = well fitted curve in the direction sought with a large enough effect; inconclusive = small, poorly fitted or top-dose-only effect, or another doubt; inactive = no such curve, though single readings can be large; an effect the other way counts as inactive or inconclusive. Potency is read from the fitted curve at half-maximal effect.

SMILES | PLK1 PBD inh | JMJD2A Tudor | G9a inh | Sfp inh | BAZ2B block | HP1b chromo inh
O=C(O)/C=C/c1cnc2ccccc2c1 | -8% | -13% | 50µM* | 3% | -15% | 27%
CSc1ccc(N=Nc2c(C)[nH]n(C)c2=O)cc1 | -7% | 25µM* | 11µM* | -4% | 18µM* | 45µM*
N[C@H](C(=O)O)[C@H]1C[C@@H]1C(=O)O | / | / | 31%[12.7 µM] | -1% | / | /
COc1ccc(-n2ncc(C(=O)N3CCc4ccccc4C3)c2C2CCN(C(=O)OC(C)(C)C)CC2)cc1 | / | -24% | ? | / | -1%[57.1 µM] | -3%
COc1ccccc1C(CCNCc1ccc(N(C)C)cc1)c1ccc(OC(C)C)cc1 (stereo not given) | -5% | 13µM* | 18%[2.33 µM] | -18% | 10µM* | ?
COC(=O)c1ccccc1-c1ccc(C=O)o1 | -3% | -3% | -44% | 14% | 4% | 27%
O=C(COc1ccc(Cl)cc1Cl)Nc1ccc(C(=O)Nc2ccccc2C(=O)O)cc1 | ? | 50µM* | / | 2% | 50µM* | ?
COc1ccc(C(=O)Oc2c(Sc3ccc(C)cc3)c(C)nn2C(C)(C)C)c(OC)c1 | / | 0% | -12%[59 µM] | / | 6% | 21%
Cc1cc(Cl)ccc1-n1c(CCC(=O)O)ccc1-c1cccs1 | / | ? | ? | / | 45µM* | -14%
CCN(CCCNS(=O)(=O)c1ccc2c(c1)CCN2C(C)=O)c1cccc(C)c1 | -12% | 22µM* | ? | 11% | ? | -20%
C[n+]1cc[nH]c1SCC(=O)c1ccccc1 | -22% | -30% | 50µM* | -25% | -31% | 0%
CCOc1ccc(NC(=O)CC2S/C(=N/N=C3CCCCCC3)NC2=O)cc1 (stereo not given) | -17% | -22% | -9% | 24% | -5% | 39%
COc1ccccc1-c1ccc(/C=C2\C=CC(=O)O2)o1 | 16% | ? | ? | ? | 50µM* | -27%
COC(Cc1n[nH]c(=S)n1-c1ccc(Cl)cc1)OC | -10% | 14µM* | ? | 25% | 4% | 17%
C=CC[n+]1c(C)csc1Nc1ccc(C)cc1 | -18% | ? | 50µM* | 26% | 32µM* | ?
CCN1CCN(c2ccc(NC(=O)Cc3ccccc3)cc2)CC1 | 1% | -11% | -33%[12.7 µM] | 9% | -35% | 22%
CC(=O)Nc1nc2ccccc2n1CCN(C)C | -1% | 40µM* | 40µM* | -19% | -37% | -4%
Cc1noc(C)c1COc1ccccc1C(=O)NC1CCC(C)CC1 (stereo not given) | -24% | -7% | 52% | 14% | 5% | 27%
Cc1occc1C(=O)n1nnc2ccccc21 | ? | -7% | ? | 32µM* | 3% | 42%
COc1ccccc1CNCC(=O)Nc1ccccc1-n1cccc1 | 0% | 22µM* | 10µM* | ? | 50µM* | ?
O=C(COC(=O)c1cc([N+](=O)[O-])ccc1NCCO)c1ccccc1 | -2% | -34% | ? | -18% | ? | -3%
COCCCNc1cc(C)nc2ccccc12 | -9% | -13% | 13% | 6% | 8% | 22%
CC1CCc2c(sc(NC(=O)COC(=O)c3ccc(NC(=O)CC#N)cc3)c2C#N)C1 (stereo not given) | -2% | -11% | 0% | / | 6% | 14%
Cc1ccccc1Nc1nnc(SCC(=O)Nc2ccccc2[N+](=O)[O-])s1 | -21% | ? | 45µM* | 4% | ? | ?
CN(C)Cc1ncccc1Oc1nc2cc(-c3cccc(Cl)c3)sc2c(=O)n1C | -5% | / | / | / | / | /
Cc1ccc(-c2nc3n(n2)C(c2ccccc2C)C=C(c2ccc(Cl)cc2)N3)cc1 (stereo not given) | / | ? | -15%[59 µM] | / | -18% | 52%
CCNc1ncc2nc(-c3cc(F)cc(F)c3)c(=O)n(C3CC3)c2n1 | / | / | 11%[0.501 µM] | 15% | / | /

Screening data deposited in PubChem BioAssay by National Center for Advancing Translational Sciences (NCATS).
